The results in this text go back to PubChem BioAssay (NCATS).

Records with an inconclusive call do not appear. Values without a mark were called inactive. The source made the active and inactive calls. Calls follow the shape of the dose curve; as a rule, active = well fitted inhibition curve with a large enough effect; inconclusive = small, poorly fitted or top-dose-only effect; inactive = flat fitted curve, though single readings scatter.

The first test relates to CP192. Briefly: qHTS profiling for inhibitors of Plasmodium falciparum proliferation (AID 504749).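 Also: 0% = DMSO vehicle and full inhibition = artemisinin control; nearly all actives have a fitted effect of over 60% in size.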 The settings on record: P. falciparum in erythrocytes, SYBR Green DNA, 72 h; series mostly up to 28.7 µM; activity, negative = inhibition: at the top concentration. The method in brief: (§1)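 Three-day growth assay of blood-stage parasites in erythrocytes (0.3% parasitemia, 2.5% hematocrit) at 37 C, 5% CO2, quantified by SYBR Green DNA staining after overnight detergent lysis.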
Take `Cc1cc(CC(=O)O)n(C)c1C(=O)c1ccc(Cl)cc1`: the “activity, negative = inhibition” value is 12.7%.
The same measure, in the same setting: the result for `CCCOC(=O)c1ccccc1` reads 10%.
On the same count and under the same terms, the result for `CCCCC(CC)COC(=O)c1ccccc1O` (centres undefined) reads 1.66%; that for `Oc1cccc(O)c1`, -2.29%.
Still for that read-out and setting: the same measure for `CC(=O)CCC(=O)O`: 1.73%.
As to `COc1cc(C)c(Cc2cnc(N)nc2N)cc1OC`, the “activity, negative = inhibition” value was -3.32%.
Still for that read-out and setting: the result for `CCN(CC)CCNC(=O)c1cc(Cl)c(N)cc1OC` reads -0.679%; that for `CCCn1cnc2c1c(=O)n(CCCCC(C)=O)c(=O)n2C`, -3.96%; that for `O=C1c2c(O)cccc2Cc2cccc(O)c21`, 1.49%.
On to `Cc1ncc(COP(=O)(O)O)c(C=O)c1O`, for which the “activity, negative = inhibition” value was -1.14%.
With `O=c1cc(CO)occ1O`, the “activity, negative = inhibition” value is -2.59%.
The same measure, in the same setting: the result for `COc1ccc2c(c1)C(=O)N(CCc1ccc(S(=O)(=O)NC(=O)NC3CCCCC3)cc1)C(=O)C2(C)C` reads 10.3% [at 12.8 µM].

In another test the test system is CP194. Described as above. Particulars: P. falciparum in erythrocytes, SYBR Green DNA, 72 h; series mostly up to 28.7 µM; activity, negative = inhibition: at the top concentration. In outline:
as §1
`[O-][n+]1cccc(CO)c1`: the “activity, negative = inhibition” value was -0.0812%.
Same read-out and setting: the result for `Cc1cccc(C)c1NC(=O)CN(CC(=O)O)CC(=O)O` reads -5.27%; that for `O=C(O)[C@@H]1CSCN1`, 11.4%.
The same measure, in the same setting: the result for `COc1cc2[nH]c(=O)[nH]c(=O)c2cc1OC` reads 5.14% [at 12.8 µM]; that for `N[C@@H](CSCCCO)C(=O)O`, 2.1%.
In the case of `O=c1[nH]c(=O)c2[nH]c(=O)[nH]c2[nH]1`, the “activity, negative = inhibition” value is 4.31%.
On the same count and under the same terms, the same measure for `CCCCCCCCCCCCCCCCCCOCC(O)CO` (centres undefined): -7.68%; for `O=C(O)c1ccccc1-c1ccc(C(F)(F)F)cc1`: 2.98%; for `C[C@](N)(Cc1ccc(O)cc1)C(=O)O`: 3.79%.
On to `O=C1OC(OC(=O)c2cccnc2Nc2cccc(C(F)(F)F)c2)c2ccccc21` (centres undefined), for which the “activity, negative = inhibition” value is 7.11%.
On the same count and under the same terms, the result for `Nc1ccc(S(=O)(=O)Nc2ccccc2)cc1` reads -0.317%.
On to `NC(=O)NNc1ccccc1`, for which the Potency result is “inactive”.
As to `CC1(C)[C@@H]2CC[C@@]1(C)C(=O)C2`, the “activity, negative = inhibition” value was -10.6%.
On the same count and under the same terms, the result for `CCC(=O)Nc1ccc(O)cc1` reads -5.88%; that for `CC1(C)CO[C@@H](CC(=O)O)CN1`, 3.66%; that for `CCCCc1ncc(/C=C(\Cc2cccs2)C(=O)O)n1Cc1ccc(C(=O)O)cc1`, -1.11%.
Same read-out and setting: the result for `NCCNCCNCCNCCN` reads 6.19%.
Take `CCN(CC)CCSC(=O)C(c1ccccc1)c1ccccc1`: the Potency result is “inactive”.
Turning to `C=Cc1c(C)c2cc3[nH]c(cc4nc(cc5nc(cc1[nH]2)C(C)=C5CCC(=O)O)C(CCC(=O)O)=C4C)c(C)c3C=C`, the “activity, negative = inhibition” value is -0.0785%.
On the same count and under the same terms, the result for `NCC(=O)CCC(=O)O` reads -2.67%.
Consider `COc1cc(C(=O)N2CCOCC2)cc(OC)c1OC`, for which the Potency result was “inactive”.
In the case of `Cc1cccc(Nc2cc(Cl)nc(SCC(=O)O)n2)c1C`, the “activity, negative = inhibition” value was 0.828%.
The same measure, in the same setting: the same measure for `O=C(O)COc1nn(Cc2ccccc2)c2ccccc12`: -3.41%.
In the case of `CC(=O)NC(Cc1ccccc1)C(=O)O` (centres undefined), the “activity, negative = inhibition” value was 1.44%.
With `Cc1cc(CC(=O)O)n(C)c1C(=O)c1ccc(Cl)cc1`, the Potency entry was “inactive”.
For `CCCOC(=O)c1ccccc1`, the “activity, negative = inhibition” value was 0.867%.
With `CCCCC(CC)COC(=O)c1ccccc1O` (centres undefined), the “activity, negative = inhibition” value was -1.76%.
On the same count and under the same terms, the same measure for `Oc1cccc(O)c1`: -0.78%.
For `CC(=O)CCC(=O)O`, the “activity, negative = inhibition” value is -0.803%.
Same read-out and setting: the result for `COc1cc(C)c(Cc2cnc(N)nc2N)cc1OC` reads -2.57%; that for `CCN(CC)CCNC(=O)c1cc(Cl)c(N)cc1OC`, -1.96%.
Still for that read-out and setting: the same measure for `CCCn1cnc2c1c(=O)n(CCCCC(C)=O)c(=O)n2C`: -0.15%.
On the same count and under the same terms, the result for `O=C1c2c(O)cccc2Cc2cccc(O)c21` reads -3.72%.
Regarding `Cc1ncc(COP(=O)(O)O)c(C=O)c1O`, the “activity, negative = inhibition” value is 0.213%.
On the same count and under the same terms, the result for `O=c1cc(CO)occ1O` reads -0.823%.
On the same count and under the same terms, the result for `COc1ccc2c(c1)C(=O)N(CCc1ccc(S(=O)(=O)NC(=O)NC3CCCCC3)cc1)C(=O)C2(C)C` reads -2.43% [at 12.8 µM].

The test system of the next test is CP201. Described as above. The settings on record: P. falciparum in erythrocytes, SYBR Green DNA, 72 h; series mostly up to 28.7 µM; activity, negative = inhibition: at the top concentration. The method in brief: as §1
As to `[O-][n+]1cccc(CO)c1`, the “activity, negative = inhibition” value was 2.82%.
Still for that read-out and setting: the result for `Cc1cccc(C)c1NC(=O)CN(CC(=O)O)CC(=O)O` reads 0.877%; that for `O=C(O)[C@@H]1CSCN1`, 11.9%; that for `COc1cc2[nH]c(=O)[nH]c(=O)c2cc1OC`, -0.0369% [at 12.8 µM].
On to `N[C@@H](CSCCCO)C(=O)O`, for which the “activity, negative = inhibition” value was -0.451%.
The same measure, in the same setting: the same measure for `O=c1[nH]c(=O)c2[nH]c(=O)[nH]c2[nH]1`: 1.65%; for `CCCCCCCCCCCCCCCCCCOCC(O)CO` (centres undefined): 1.21%; for `O=C(O)c1ccccc1-c1ccc(C(F)(F)F)cc1`: 1.43%.
Same read-out and setting: the same measure for `C[C@](N)(Cc1ccc(O)cc1)C(=O)O`: 0.955%.
The same measure, in the same setting: the result for `O=C1OC(OC(=O)c2cccnc2Nc2cccc(C(F)(F)F)c2)c2ccccc21` (centres undefined) reads -1.65%; that for `Nc1ccc(S(=O)(=O)Nc2ccccc2)cc1`, 2.11%.
With `NC(=O)NNc1ccccc1`, the Potency entry is “inactive”.
On to `CC1(C)[C@@H]2CC[C@@]1(C)C(=O)C2`, for which the “activity, negative = inhibition” value was -3.65%.
On to `CCC(=O)Nc1ccc(O)cc1`, for which the “activity, negative = inhibition” value is 1.22%.
Still for that read-out and setting: the result for `CC1(C)CO[C@@H](CC(=O)O)CN1` reads 4.06%; that for `CCCCc1ncc(/C=C(\Cc2cccs2)C(=O)O)n1Cc1ccc(C(=O)O)cc1`, -3.24%; that for `NCCNCCNCCNCCN`, 0.378%.
In the case of `CCN(CC)CCSC(=O)C(c1ccccc1)c1ccccc1`, the Potency result is “inactive”.
In the case of `C=Cc1c(C)c2cc3[nH]c(cc4nc(cc5nc(cc1[nH]2)C(C)=C5CCC(=O)O)C(CCC(=O)O)=C4C)c(C)c3C=C`, the “activity, negative = inhibition” value is 0.39%.
Turning to `NCC(=O)CCC(=O)O`, the “activity, negative = inhibition” value is -4.55%.
Consider `COc1cc(C(=O)N2CCOCC2)cc(OC)c1OC`, for which the Potency entry was “inactive”.
Consider `Cc1cccc(Nc2cc(Cl)nc(SCC(=O)O)n2)c1C`, for which the “activity, negative = inhibition” value is 1.04%.
The same measure, in the same setting: the result for `O=C(O)COc1nn(Cc2ccccc2)c2ccccc12` reads -1.92%; that for `CC(=O)NC(Cc1ccccc1)C(=O)O` (centres undefined), -0.788%.
Regarding `Cc1cc(CC(=O)O)n(C)c1C(=O)c1ccc(Cl)cc1`, the Potency entry was “inactive”.
On to `CCCOC(=O)c1ccccc1`, for which the “activity, negative = inhibition” value was 0.953%.
Still for that read-out and setting: the result for `CCCCC(CC)COC(=O)c1ccccc1O` (centres undefined) reads -0.216%; that for `Oc1cccc(O)c1`, 0.626%; that for `CC(=O)CCC(=O)O`, 0.7%.
Take `COc1cc(C)c(Cc2cnc(N)nc2N)cc1OC`: the “activity, negative = inhibition” value is -3.26%.
Take `CCN(CC)CCNC(=O)c1cc(Cl)c(N)cc1OC`: the “activity, negative = inhibition” value is 0.174%.
Same read-out and setting: the result for `CCCn1cnc2c1c(=O)n(CCCCC(C)=O)c(=O)n2C` reads -0.236%; that for `O=C1c2c(O)cccc2Cc2cccc(O)c21`, -1.52%; that for `Cc1ncc(COP(=O)(O)O)c(C=O)c1O`, -6.83%.
On the same count and under the same terms, the same measure for `O=c1cc(CO)occ1O`: 3.76%.
Still for that read-out and setting: the result for `COc1ccc2c(c1)C(=O)N(CCc1ccc(S(=O)(=O)NC(=O)NC3CCCCC3)cc1)C(=O)C2(C)C` reads -1.41% [at 12.8 µM].
